From paper PMC7862700, “An all-to-all approach to the identification of sequence-specific readers for epigenetic DNA modifications on cytosine”

Experiments:
Test in all cases: DAPPL (digital affinity profiling via proximity ligation, sequencing); 10 mM Tris-HCl pH 7.5, 50 mM NaCl, 1 mM DTT, 4% glycerol, room temperature, 30 min; GST-TFs on glutathione beads, 16-mer random dsDNA library, 0.1% formaldehyde crosslink after washing; high values mean tight binding
[1] = target: T1, FEV (Homo sapiens, UniProt Q99581 1-238); conditions: protein: recombinant; tags: N-terminal GST; dsDNA, one strand shown
T1 sequence: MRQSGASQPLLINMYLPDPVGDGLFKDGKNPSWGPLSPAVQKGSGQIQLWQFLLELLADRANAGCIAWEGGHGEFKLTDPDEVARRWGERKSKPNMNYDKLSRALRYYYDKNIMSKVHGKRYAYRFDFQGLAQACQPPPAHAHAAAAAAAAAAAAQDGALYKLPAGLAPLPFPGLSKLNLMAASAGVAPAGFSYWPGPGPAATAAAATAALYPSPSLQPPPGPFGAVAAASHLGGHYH
In short: (§1)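 Binding signal is given per hexamer as its read frequency for a factor divided by its frequency in the tag-only sample. GST-fused human transcription factors were expressed in yeast, captured on glutathione beads, barcoded with DNA and pooled with that sample, then incubated with 200 nmole of a 16-mer random double-stranded DNA library in Tris/NaCl/DTT/glycerol buffer for 30 min at room temperature. The pools were then washed, crosslinked, proximity-ligated, amplified by PCR and sequenced on an Illumina NextSeq500.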

[2] = target: ETV5 (Homo sapiens, UniProt P41161 1-510); conditions: protein: recombinant; tags: N-terminal GST; dsDNA, one strand shown
Chain of ETV5 (P41161 whole entry): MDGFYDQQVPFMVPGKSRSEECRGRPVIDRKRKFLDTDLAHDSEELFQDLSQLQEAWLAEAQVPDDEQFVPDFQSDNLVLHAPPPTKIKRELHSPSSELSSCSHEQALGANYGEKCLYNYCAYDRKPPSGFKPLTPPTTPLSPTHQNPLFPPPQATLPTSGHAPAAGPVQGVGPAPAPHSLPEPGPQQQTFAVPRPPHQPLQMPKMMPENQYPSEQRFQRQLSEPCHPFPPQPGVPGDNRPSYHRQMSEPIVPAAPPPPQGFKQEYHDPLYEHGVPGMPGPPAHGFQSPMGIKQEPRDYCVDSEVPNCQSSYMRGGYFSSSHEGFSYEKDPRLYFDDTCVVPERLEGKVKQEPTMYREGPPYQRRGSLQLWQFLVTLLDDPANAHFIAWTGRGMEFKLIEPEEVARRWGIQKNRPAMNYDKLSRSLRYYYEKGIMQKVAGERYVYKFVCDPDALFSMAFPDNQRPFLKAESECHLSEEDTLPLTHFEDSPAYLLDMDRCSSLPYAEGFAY
In short: as §1

[3] = target: HSF1 (Homo sapiens, UniProt Q00613 1-529); conditions: protein: recombinant; tags: N-terminal GST; chain copies: 3; dsDNA, one strand shown
Chain of HSF1 (Q00613 whole entry): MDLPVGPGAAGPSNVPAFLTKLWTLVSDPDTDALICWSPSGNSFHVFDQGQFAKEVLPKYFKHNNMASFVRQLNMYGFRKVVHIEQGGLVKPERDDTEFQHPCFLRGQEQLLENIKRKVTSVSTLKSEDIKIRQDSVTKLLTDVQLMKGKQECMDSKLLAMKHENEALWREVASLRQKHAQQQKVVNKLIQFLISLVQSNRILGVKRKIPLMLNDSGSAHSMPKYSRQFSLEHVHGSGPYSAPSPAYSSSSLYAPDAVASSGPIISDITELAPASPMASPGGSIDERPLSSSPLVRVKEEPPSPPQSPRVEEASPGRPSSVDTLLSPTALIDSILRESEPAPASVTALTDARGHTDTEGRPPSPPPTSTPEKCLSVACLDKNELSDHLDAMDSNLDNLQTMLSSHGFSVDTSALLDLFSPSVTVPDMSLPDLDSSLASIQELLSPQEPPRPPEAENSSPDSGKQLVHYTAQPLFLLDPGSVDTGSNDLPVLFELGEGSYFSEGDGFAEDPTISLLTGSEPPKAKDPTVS
In short: as §1

[4] = target: T2, SPIC (Homo sapiens, UniProt Q8N5J4 1-248); conditions: protein: recombinant; tags: N-terminal GST; dsDNA, one strand shown
T2 sequence: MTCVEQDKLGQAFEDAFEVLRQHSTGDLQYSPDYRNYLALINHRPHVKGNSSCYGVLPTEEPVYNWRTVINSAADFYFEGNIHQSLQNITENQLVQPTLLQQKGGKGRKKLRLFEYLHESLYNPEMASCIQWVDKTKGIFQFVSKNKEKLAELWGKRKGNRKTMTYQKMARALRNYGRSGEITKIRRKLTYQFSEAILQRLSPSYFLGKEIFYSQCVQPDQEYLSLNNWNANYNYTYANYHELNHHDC
In short: as §1

[5] = target: ELF4 (Homo sapiens, UniProt Q99607 1-663); conditions: protein: recombinant; tags: N-terminal GST; dsDNA, one strand shown
Chain of ELF4 (Q99607 whole entry): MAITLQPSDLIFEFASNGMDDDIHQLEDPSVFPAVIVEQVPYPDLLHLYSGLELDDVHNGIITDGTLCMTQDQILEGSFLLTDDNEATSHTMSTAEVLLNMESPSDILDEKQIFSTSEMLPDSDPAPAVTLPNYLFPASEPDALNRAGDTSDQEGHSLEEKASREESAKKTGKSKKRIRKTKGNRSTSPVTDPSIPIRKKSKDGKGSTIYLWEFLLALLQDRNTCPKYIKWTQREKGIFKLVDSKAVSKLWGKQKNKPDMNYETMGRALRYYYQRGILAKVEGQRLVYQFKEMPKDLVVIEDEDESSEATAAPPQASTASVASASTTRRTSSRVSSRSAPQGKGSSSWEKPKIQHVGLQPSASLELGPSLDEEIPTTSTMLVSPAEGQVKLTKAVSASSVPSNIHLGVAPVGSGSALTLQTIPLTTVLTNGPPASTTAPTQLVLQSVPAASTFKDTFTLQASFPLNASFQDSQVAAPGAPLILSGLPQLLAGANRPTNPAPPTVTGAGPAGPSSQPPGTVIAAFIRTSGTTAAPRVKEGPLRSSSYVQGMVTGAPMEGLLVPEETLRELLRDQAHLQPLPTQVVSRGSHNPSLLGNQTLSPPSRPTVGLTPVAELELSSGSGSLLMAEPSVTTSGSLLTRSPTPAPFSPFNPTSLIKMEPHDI
In short: as §1

[6] = target: T3, ELK4 (Homo sapiens, UniProt P28324-2 1-405); conditions: protein: recombinant; tags: N-terminal GST; dsDNA, one strand shown
T3 sequence: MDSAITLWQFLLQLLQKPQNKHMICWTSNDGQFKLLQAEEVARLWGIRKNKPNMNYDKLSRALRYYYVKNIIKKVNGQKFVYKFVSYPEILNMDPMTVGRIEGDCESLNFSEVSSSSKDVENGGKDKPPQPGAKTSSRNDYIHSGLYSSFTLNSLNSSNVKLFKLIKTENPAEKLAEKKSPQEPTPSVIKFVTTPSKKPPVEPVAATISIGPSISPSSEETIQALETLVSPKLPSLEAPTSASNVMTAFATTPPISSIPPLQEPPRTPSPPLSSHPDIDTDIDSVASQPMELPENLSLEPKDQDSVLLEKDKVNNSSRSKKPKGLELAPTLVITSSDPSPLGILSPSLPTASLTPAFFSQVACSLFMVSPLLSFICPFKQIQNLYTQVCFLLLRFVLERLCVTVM
In short: as §1

[7] = target: T4, ETV2 (Homo sapiens, UniProt O00321 1-342); conditions: protein: recombinant; tags: N-terminal GST; dsDNA, one strand shown
T4 sequence: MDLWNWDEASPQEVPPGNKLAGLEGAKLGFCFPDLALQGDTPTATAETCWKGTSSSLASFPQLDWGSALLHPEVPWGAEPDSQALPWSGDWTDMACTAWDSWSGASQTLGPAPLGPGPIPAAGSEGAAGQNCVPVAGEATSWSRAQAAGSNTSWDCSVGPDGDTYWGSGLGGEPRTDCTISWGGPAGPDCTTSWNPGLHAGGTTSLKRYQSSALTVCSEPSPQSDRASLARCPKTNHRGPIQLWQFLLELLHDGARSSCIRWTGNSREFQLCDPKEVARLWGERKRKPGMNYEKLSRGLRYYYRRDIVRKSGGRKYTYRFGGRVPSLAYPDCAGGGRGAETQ
In short: as §1

[8] = target: T5, ELF3 (Homo sapiens, UniProt P78545 1-371); conditions: protein: recombinant; tags: N-terminal GST; dsDNA, one strand shown
T5 sequence: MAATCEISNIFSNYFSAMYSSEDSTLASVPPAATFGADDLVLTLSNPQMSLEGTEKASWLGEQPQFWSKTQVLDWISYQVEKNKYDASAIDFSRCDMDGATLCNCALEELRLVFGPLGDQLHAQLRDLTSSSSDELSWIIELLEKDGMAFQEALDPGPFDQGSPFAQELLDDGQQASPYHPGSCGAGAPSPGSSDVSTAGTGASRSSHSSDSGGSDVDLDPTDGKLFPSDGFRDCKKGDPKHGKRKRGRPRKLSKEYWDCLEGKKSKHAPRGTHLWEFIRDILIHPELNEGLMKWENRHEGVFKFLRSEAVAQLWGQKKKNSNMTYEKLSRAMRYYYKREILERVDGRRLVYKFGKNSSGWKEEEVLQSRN
In short: as §1

[9] = target: CRX (Homo sapiens, UniProt O43186 1-299); conditions: protein: recombinant; tags: N-terminal GST; dsDNA, one strand shown
Chain of CRX (O43186 whole entry): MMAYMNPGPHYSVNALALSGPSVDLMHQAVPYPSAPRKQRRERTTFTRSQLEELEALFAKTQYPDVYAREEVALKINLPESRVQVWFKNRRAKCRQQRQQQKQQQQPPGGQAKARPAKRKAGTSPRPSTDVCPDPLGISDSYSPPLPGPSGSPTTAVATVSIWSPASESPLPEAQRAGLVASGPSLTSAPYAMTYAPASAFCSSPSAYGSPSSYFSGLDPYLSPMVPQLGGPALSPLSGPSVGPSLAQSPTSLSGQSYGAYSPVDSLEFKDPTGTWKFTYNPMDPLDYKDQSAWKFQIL
In short: as §1

AAGCTA was tested, and the binding signal [1] was 1.13 fold enrichment (6-mer frequency, TF over GST control), the binding signal [2] was 1.17 fold enrichment (6-mer frequency, TF over GST control) and the binding signal [3] was 1.29 fold enrichment (6-mer frequency, TF over GST control). For the same sequence, the binding signal [4] was 1.13 fold enrichment (6-mer frequency, TF over GST control), the binding signal [5] was 1.2 fold enrichment (6-mer frequency, TF over GST control) and the binding signal [6] was 1.17 fold enrichment (6-mer frequency, TF over GST control). The binding signal [7] was 1.12 fold enrichment (6-mer frequency, TF over GST control), the binding signal [8] was 1.2 fold enrichment (6-mer frequency, TF over GST control) and the binding signal [9] was 1.58 fold enrichment (6-mer frequency, TF over GST control).
